Active and inactive are the calls of the source. Unless noted, the rule behind the calls is not given here.
Columns and labels:
[1] = A549 cell viability effects, profiling panel, calcein-AM fluorescence, 48 h, basal (AID 1162); settings: higher = more signal; note: test concentration not given here
[2] = adipocyte viability effects, profiling panel, cell-based, 3T3-L1 adipocytes, calcein-AM fluorescence, 48 h, basal (AID 1163); settings: 3T3-L1 adipocytes viability, higher = more signal; note: test concentration not given here
[3] = HepG2 cell viability effects, profiling panel, calcein-AM fluorescence, 48 h, basal (AID 1164); settings: higher = more signal; note: test concentration not given here
[4] = MM1S cell viability effects, profiling panel, calcein-AM fluorescence, 48 h, basal (AID 1165); settings: higher = more signal;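 note: viability of MM1S multiple myeloma cells under basal unstimulated conditions; test concentration not given here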
[5] = basal RPMI8226 viability, no added stimulus, profiling panel, cell-based, calcein-AM fluorescence, 48 h, PK04 Diversity Set (AID 1166); settings: RPMI8226 myeloma viability, higher = more signal;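 note: cells grown under basal conditions without added stimulus; test concentration not given here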
[6] = basal HepG2 mitochondrial membrane potential changes, profiling panel, cell-based, JC-1 fluorescence, 24 h, 100 nL compound (AID 1167); settings: higher = more signal; note: test concentration not given here
[7] = basal 3T3-L1 adipocyte mitochondrial potential changes, profiling panel, cell-based, JC-1 fluorescence, 3T3-L1 adipocytes, 24 h, 100 nL compound (AID 1168); settings: JC-1 mitochondrial fluorescence, higher = more signal, called active from +8 up or from −8 down; note: test concentration not given here
[8] = basal RPMI8226 mitochondrial membrane potential changes, profiling panel, cell-based, JC-1 fluorescence, 24 h, 100 nL compound (AID 1169); settings: RPMI8226 myeloma, JC-1 mitochondrial potential fluorescence, higher = more signal; note: test concentration not given here
[9] = basal MM1S mitochondrial membrane potential changes, profiling panel, cell-based, JC-1 fluorescence, 24 h, 100 nL compound (AID 1170); settings: higher = more signal; note: test concentration not given here
[10] = A549 lung cancer cell viability effects, profiling panel, resazurin fluorescence, 24 h, PK04 Diversity Set (AID 1171); settings: higher = more signal, called active from +8 up or from −8 down; note: test concentration not given here
[11] = HepG2 liver cancer cell viability effects, profiling panel, resazurin fluorescence, 24 h, PK04 Diversity Set (AID 1172); settings: higher = more signal; note: test concentration not given here
[12] = basal S. cerevisiae growth modulation, no modifier, primary screen, OD600, strain BY4716, 24 h, basal condition (AID 1173); settings: OD600, 24 h, higher = more signal, called active from +8 up or from −8 down
[13] = MM1S myeloma cell viability, profiling panel, resazurin fluorescence, basal, 24 h, PK04 Diversity Set (AID 1174); settings: higher = more signal, called active from +8 up or from −8 down;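 note: MM1S multiple myeloma cell line; test concentration not given here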
[14] = biological target: Dihydroorotate dehydrogenase (quinone), mitochondrial (Plasmodium falciparum (isolate 3D7)) (UniProt Q08210); assay: PfDHODH enzyme inhibitors, primary screen, biochemical, C-terminal His tag, absorbance 600 nm (AID 1175); settings: DCIP absorbance 600 nm, higher = more signal, called active from +8 up or from −8 down;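 note: recombinant parasite enzyme with a five histidine tag at its C terminus; test concentration not given here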
Sequence of Dihydroorotate dehydrogenase (quinone), mitochondrial (Plasmodium falciparum (isolate 3D7)) (Q08210 whole entry, looked up): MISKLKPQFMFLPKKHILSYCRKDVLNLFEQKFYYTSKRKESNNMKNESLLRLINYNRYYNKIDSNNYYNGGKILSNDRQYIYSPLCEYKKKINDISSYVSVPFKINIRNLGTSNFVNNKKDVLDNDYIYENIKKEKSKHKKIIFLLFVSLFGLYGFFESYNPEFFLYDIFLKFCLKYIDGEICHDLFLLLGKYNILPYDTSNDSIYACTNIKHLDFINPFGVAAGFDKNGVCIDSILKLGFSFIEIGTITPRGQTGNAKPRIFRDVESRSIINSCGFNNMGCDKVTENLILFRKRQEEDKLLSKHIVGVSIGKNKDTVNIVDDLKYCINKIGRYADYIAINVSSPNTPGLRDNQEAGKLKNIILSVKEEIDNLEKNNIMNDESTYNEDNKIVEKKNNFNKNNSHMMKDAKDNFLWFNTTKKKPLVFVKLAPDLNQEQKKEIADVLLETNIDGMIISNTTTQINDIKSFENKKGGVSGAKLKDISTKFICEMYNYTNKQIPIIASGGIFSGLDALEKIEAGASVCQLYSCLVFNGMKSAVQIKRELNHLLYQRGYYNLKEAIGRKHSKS

[15] = P. aeruginosa biofilm formation inhibitors, primary screen, strain PAO1, LB-PBS medium, absorbance 600 nm (AID 1176); note: test concentration not given here; settings: P. aeruginosa PAO1 growth/biofilm, A600, 12 h; higher = more signal
[16] = S. cerevisiae RM11-1a growth modifiers, primary screen, strain RM11-1a, OD600, basal, 24 h (AID 1177); settings: OD600, 24 h, higher = more signal, called active from +8 up or from −8 down;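 note: cultures grown under basal conditions with no added stressor; test concentration not given here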
[17] = E. coli acrAB mutant growth effects, primary screen, E. coli filamentation inducers, strain DRC39, OD650, 24 h (AID 1178); settings: higher = more signal, called active from +8 up or from −8 down;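 note: growth measured as culture turbidity by optical density at 650 nm; test concentration not given here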
[18] = E. coli acrAB mutant growth effects, primary screen, E. coli filamentation inducers, strain DRC39, OD650, 48 h (AID 1179);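 note: screen aims at cell division blockers that make cells filament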; settings: E. coli DRC39 delta-acrAB growth, higher = more signal, called active from +8 up or from −8 down
[19] = RPMI8226 myeloma cell viability, profiling panel, resazurin fluorescence, basal, 24 h, PK04 Diversity Set (AID 1180); settings: higher = more signal;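 note: RPMI8826 multiple myeloma cell line at 5000 cells per well; test concentration not given here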
[20] = biological target: E3 ubiquitin-protein ligase XIAP (Homo sapiens) (UniProt P98170); assay: XIAP binders, primary screen, biophysical, small-molecule microarray, fluorescence 635 nm (AID 1181); settings: small-molecule microarray binding, higher = more signal;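 note: score merges 667 nm emission and signal to noise over triplicate slides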
Sequence of E3 ubiquitin-protein ligase XIAP (Homo sapiens) (P98170 whole entry, looked up): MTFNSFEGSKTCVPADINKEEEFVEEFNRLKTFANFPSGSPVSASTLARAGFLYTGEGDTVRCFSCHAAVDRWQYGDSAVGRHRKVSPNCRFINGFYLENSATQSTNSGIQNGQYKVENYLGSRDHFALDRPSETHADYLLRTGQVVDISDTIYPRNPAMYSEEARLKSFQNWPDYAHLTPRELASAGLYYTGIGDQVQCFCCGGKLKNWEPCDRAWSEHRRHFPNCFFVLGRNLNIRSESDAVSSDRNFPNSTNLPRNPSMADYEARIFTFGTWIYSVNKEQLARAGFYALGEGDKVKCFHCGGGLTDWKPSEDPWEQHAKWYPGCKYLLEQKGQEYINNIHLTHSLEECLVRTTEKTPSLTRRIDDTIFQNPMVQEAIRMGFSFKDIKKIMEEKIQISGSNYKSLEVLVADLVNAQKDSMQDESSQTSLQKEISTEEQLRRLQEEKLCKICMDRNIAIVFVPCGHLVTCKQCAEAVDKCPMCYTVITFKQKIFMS

SMILES	z-score [1]	z-score [2]	z-score [3]	z-score [4]	z-score [5]	z-score [6]	z-score [7]	z-score [8]	z-score [9]	z-score [10]	z-score [11]	z-score [12]	z-score [13]	composite z-score [14]	z-score [15]	z-score [16]	z-score [17]	z-score [18]	z-score [19]	composite z-score [20]
Cc1ccc(C(C)CC(O)C2C=CC3C(=O)N(C)C(=O)C3N2Nc2ccccc2)o1 (stereo not given)	-0.428	-1.01	0.345	-0.144	0.0166	-1.35	-0.592 (inactive)	0.347	-0.249	-0.18 (inactive)	-0.243	0.372 (inactive)	-0.855 (inactive)	0.164 (inactive)	0.695 (inactive)	0.051 (inactive)	-1 (inactive)	-0.466 (inactive)	-0.874	0.198
CC(C)=CCCC(C)=CC(O)C1C=CC2C(=O)NC(=O)C2N1Nc1ccc(Cl)cc1Cl (stereo not given)	-0.483	-0.0042	-1.62	-3.76	-4.11	-3.49	-0.947 (inactive)	-0.238	-0.506	-0.577 (inactive)	-1.66	-4.77 (inactive)	-1.56 (inactive)	0.112 (inactive)	1.01 (inactive)	0.432 (inactive)	-0.0552 (inactive)	-0.797 (inactive)	-1.73	-0.0326
C[N+](C)(C)CCCCNC(=O)[C@H]1C[C@H]2C(=O)N[C@@H](Cc3ccccc3)C(=O)N2[C@H]1c1cccc(OCCO)c1	-0.52	-0.878	-0.097	0.135	-0.748	-0.559	-0.318 (inactive)	0.0888	-0.4	-0.967 (inactive)	-3.26	1.07 (inactive)	-0.476 (inactive)	-30.8 (active)	0.544 (inactive)	0.103 (inactive)	0.548 (inactive)	0.779 (inactive)	-0.863	0.459
COC(=O)[C@H](Cc1ccccc1)N1CC2=CCCC=C[C@@H]2[C@H]1[C@H](O)Cc1ccccc1	-0.183	-0.635	0.244	-3.12	-1.41	-0.866	-0.116 (inactive)	-1.16	-0.746	0.705 (inactive)	0.272	-1.7 (inactive)	0.612 (inactive)	-0.313 (inactive)	-0.565 (inactive)	-0.77 (inactive)	-0.337 (inactive)	-0.27 (inactive)	0.0722	0.104
CC(C)(C)OC(=O)CC[C@]1(C(=O)NCC(O)CO)N=C(c2ccc(OCCCO)cc2)O[C@H]1c1ccccc1N=[N+]=[N-] (stereo not given in full)	0.0239	0.809	0.324	-0.312	-0.198	0.0858	2.2 (inactive)	-0.832	-0.591	0.35 (inactive)	-0.108	-0.66 (inactive)	-1.58 (inactive)	-0.955 (inactive)	0.948 (inactive)	-0.134 (inactive)	-0.0029 (inactive)	0.0611 (inactive)	-0.288	-0.0018
CC(C)N1C(=O)c2ccccc2[C@](C)(C(=O)NCC(F)(F)F)[C@@H]1c1ccc(CO)cc1	0.508	1.33	1.01	0.0226	0.177	0.686	-0.0819 (inactive)	0.261	1.38	0.87 (inactive)	-0.116	-1.3 (inactive)	0.117 (inactive)	-0.172 (inactive)	-0.618 (inactive)	-0.613 (inactive)	0.558 (inactive)	-0.0513 (inactive)	1.45	-0.0195
COC(=O)C1=CC(CCCO)=CC(c2cccs2)N(Cc2cc3c(cc2Br)OCO3)C=C1C(=O)OC (stereo not given)	0.236	0.425	0.897	-1.26	-0.188	0.725	-0.253 (inactive)	-0.131	0.398	-0.0673 (inactive)	-0.245	-0.23 (inactive)	0.182 (inactive)	-0.851 (inactive)	0.173 (inactive)	1.92 (inactive)	0.404 (inactive)	-0.372 (inactive)	0.365	0.344
C=C(CCCC)C(=O)CC[C@@H](OC(=O)c1ccccc1-c1ccccc1C(=O)O)c1ccccc1OCCO	1.54	2.03	-0.29	-3.39	-3.95	-0.688	0.306 (inactive)	-0.67	-0.203	0.573 (inactive)	-0.174	-2.49 (inactive)	-0.608 (inactive)	-1.35 (inactive)	0.118 (inactive)	-1.61 (inactive)	0.625 (inactive)	0.403 (inactive)	-1.49	0.269
C=C(CCCC)C(=O)CC[C@H](OC(=O)c1ccccc1-c1ccccc1C(=O)O)c1ccc(OCCO)cc1	-0.107	0.251	-0.549	-3.19	-3.37	0.236	-0.245 (inactive)	-0.346	0.258	0.52 (inactive)	0.359	-1.6 (inactive)	-0.429 (inactive)	-1.03 (inactive)	0.203 (inactive)	0.152 (inactive)	0.373 (inactive)	-0.636 (inactive)	0.147	0.0652
CCCCCC1=C2CNC(Cc3ccccc3)(C(=O)OC)C=C2C(C)C1=O (stereo not given)	-1.33	0.598	-1.14	-2.69	-3.65	1.14	-1.55 (inactive)	-0.608	-0.32	-0.605 (inactive)	-1.19	1.36 (inactive)	-1.79 (inactive)	-0.461 (inactive)	0.026 (inactive)	0.546 (inactive)	-0.767 (inactive)	-0.217 (inactive)	-1.5	-0.138
C[C@@H]1ON(c2ccc(I)cc2)[C@H](c2cccc(NC(=O)OCC3c4ccccc4-c4ccccc43)c2)[C@H]1C(=O)N1C(=O)OC[C@H]1Cc1ccccc1	1.25	0.575	0.671	-0.749	-0.326	-0.194	1.54 (inactive)	-1.19	1.78	0.623 (inactive)	0.742	-1.04 (inactive)	0.965 (inactive)	0.14 (inactive)	0.13 (inactive)	0.774 (inactive)	1.32 (inactive)	0.818 (inactive)	1.06	-0.412
O=C(NCCN1CCOCC1)[C@@H]1c2ccccc2C(=O)N(Cc2ccc(OC(F)(F)F)cc2)[C@H]1c1ccc(CO)cc1	3.01	1.04	0.113	0.0559	-0.231	2.31	0.229 (inactive)	1.04	0.745	0.614 (inactive)	-0.129	-0.559 (inactive)	0.0245 (inactive)	-0.0449 (inactive)	0.925 (inactive)	-0.449 (inactive)	0.248 (inactive)	-0.322 (inactive)	0.546	0.0151
O=C(NC1CC1)[C@@H]1c2ccccc2C(=O)N(CC23CC4CC(CC(C4)C2)C3)[C@H]1c1ccc(CO)cc1	0.554	0.875	0.232	0.0732	0.202	1.49	0.397 (inactive)	0.555	-0.467	1.5 (inactive)	0.658	-0.498 (inactive)	0.74 (inactive)	-0.329 (inactive)	0.338 (inactive)	0.123 (inactive)	-0.0508 (inactive)	-0.428 (inactive)	1.07	0.141
CCC(CC)C(O)C1C=CC2C(=O)N(c3ccccc3)C(=O)C2N1Nc1ccccc1F (stereo not given)	0.21	0.561	1.09	1.38	0.523	0.387	-0.147 (inactive)	-0.231	-0.817	0.0513 (inactive)	0.85	0.153 (inactive)	-0.0479 (inactive)	1.57 (inactive)	0.67 (inactive)	-0.0886 (inactive)	-0.551 (inactive)	0.164 (inactive)	0.181	0.172
COC(=O)[C@@]1(Cc2ccc(OC)cc2)[C@H]2c3cc(C(=O)N4CCCC4)n(Cc4ccc(Cl)c(C(F)(F)F)c4)c3C[C@H]2CN1C(=O)c1ccccc1	-0.305	0.134	0.931	-0.963	-0.741	2.07	0.15 (inactive)	-0.671	-1.63	-0.134 (inactive)	0.27	0.681 (inactive)	-0.267 (inactive)	-0.902 (inactive)	0.135 (inactive)	0.276 (inactive)	-0.88 (inactive)	0.404 (inactive)	-0.859	-0.064
C=CC[C@@]12N=C(c3ccc(OCCCO)cc3)O[C@@H]1c1ccccc1N(CCC)C2=O	-0.604	0.96	-1.16	-1.79	-3.66	1.07	2.64 (inactive)	-1.22	-0.994	0.0626 (inactive)	0.167	-2.22 (inactive)	-1.19 (inactive)	-0.147 (inactive)	1.2 (inactive)	0.829 (inactive)	0.215 (inactive)	1.02 (inactive)	-0.473	-0.132
CCOC(=O)C1=CC[C@@H](c2ccc(OC)cc2)N(S(=O)(=O)c2ccc(C)cc2)[C@H]1CC	0.33	0.815	0.945	-1.25	-1.45	5.4	1.53 (inactive)	-0.301	-1.99	0.198 (inactive)	0.0292	-1.82 (inactive)	-0.289 (inactive)	-1.04 (inactive)	0.505 (inactive)	-0.0802 (inactive)	0.608 (inactive)	1.87 (inactive)	-0.793	-0.321
CC(C)(C)N1CC=CC23O[C@@H]4C=CCOC(=O)[C@@H]4[C@H]2C(=O)N(CCO)[C@@H]3C1=O (stereo not given in full)	-0.247	-0.229	-0.112	0.0476	-0.46	-0.731	0.316 (inactive)	0.0281	-0.537	-0.465 (inactive)	-0.237	0.377 (inactive)	-0.0504 (inactive)	-0.0529 (inactive)	-0.994 (inactive)	0.0505 (inactive)	0.0531 (inactive)	-0.147 (inactive)	-0.167	-0.0969
